Experimental data reported in PubChem BioAssay (NCATS).
A number with no mark means an inactive call. Results filed as inconclusive are left out. Where a call stands in place of a potency, no number is given. Calls of active or inactive are those of the source. Unless noted, the call rests on the fitted dose curve; in most records, active means well fitted curve in the direction sought with a large enough effect; inconclusive means small, poorly fitted or top-dose-only effect, or another doubt; inactive means no such curve, though single readings can be large; an effect the other way counts as inactive or inconclusive.

Experiments:
[1] = qHTS to identify inhibitors of the type 1 interferon - major histocompatibility complex class I in skeletal muscle: primary screen against the NCATS LOPAC collection (AID 1347405);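 further: lytic HiBiT luminescence reporting HLA-B protein level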
How it was run: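 Cells: C25cl48 human myoblasts, HiBiT-tagged HLA-B*08:01, stimulated with IFN-beta 4.0 ng/ml. Compounds are titrated 1:4.3 over 7 points from 46 uM final and incubated 24 hrs; endogenous MHC class I is quantified by HiBiT lytic luminescence.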

[2] = Validation qHTS assay for inhibitors of Activation Induced Cytidine Deaminase (AID): UDG Counterscreen signal (AID 1347427)
How it was run: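 Counterscreen read of UDG activity (2 U/mL, 4/3x) in the FRET deamination format with AID (1 uM, 4/3x), DJC20/DJC23 substrates (250 nM, 4x), 4 h at room temperature. NaOH stop, fluorescence at 560 ex/665 em.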

[3] = target: Single-stranded DNA cytosine deaminase (Homo sapiens) (UniProt Q9GZX7); test: Validation qHTS assay for inhibitors of Activation Induced Cytidine Deaminase (AID): AID signal (AID 1347429)
Single-stranded DNA cytosine deaminase (Homo sapiens), sequence (Q9GZX7 whole entry, looked up): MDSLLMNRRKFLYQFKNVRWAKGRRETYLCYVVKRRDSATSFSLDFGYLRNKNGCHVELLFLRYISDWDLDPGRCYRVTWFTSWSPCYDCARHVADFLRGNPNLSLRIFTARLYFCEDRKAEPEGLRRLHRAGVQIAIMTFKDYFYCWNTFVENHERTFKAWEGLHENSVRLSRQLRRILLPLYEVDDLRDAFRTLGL
How it was run: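 In this coupled qHTS, AID deaminates a FRET-labelled ssDNA substrate in the presence of UDG over 4 hr at room temperature. Compounds span up to 114 uM final.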

[4] = qHTS to identify inhibitors of the type 1 interferon - major histocompatibility complex class I in skeletal muscle: primary screen against the NCATS Pharmaceutical Collection (AID 1347407);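 further: luminescence of HiBiT knocked into endogenous HLA-B as interferon-induced MHC class I level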
How it was run: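 Immortalized human myoblasts (C25cl48) with HiBiT knocked into endogenous HLA-B*08:01 were stimulated with 4 ng/ml IFN-beta and treated with compounds (8-point, 1:5, top 46 uM final) for 24 h at 37 C; HiBiT lytic luminescence read.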

[5] = target: Protein phosphatase 1D (Homo sapiens) (UniProt O15297); test: RapidFire Mass Spectrometry qHTS Assay for Modulators of WT P53-Induced Phosphatase 1 (WIP1) (AID 1347424);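 further: amount of dephosphorylated VEPPL-S-QETFS peptide product formed by WIP1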; further: potency means the concentration at half of the fitted maximal effect
Protein phosphatase 1D (Homo sapiens), sequence (O15297 whole entry, looked up): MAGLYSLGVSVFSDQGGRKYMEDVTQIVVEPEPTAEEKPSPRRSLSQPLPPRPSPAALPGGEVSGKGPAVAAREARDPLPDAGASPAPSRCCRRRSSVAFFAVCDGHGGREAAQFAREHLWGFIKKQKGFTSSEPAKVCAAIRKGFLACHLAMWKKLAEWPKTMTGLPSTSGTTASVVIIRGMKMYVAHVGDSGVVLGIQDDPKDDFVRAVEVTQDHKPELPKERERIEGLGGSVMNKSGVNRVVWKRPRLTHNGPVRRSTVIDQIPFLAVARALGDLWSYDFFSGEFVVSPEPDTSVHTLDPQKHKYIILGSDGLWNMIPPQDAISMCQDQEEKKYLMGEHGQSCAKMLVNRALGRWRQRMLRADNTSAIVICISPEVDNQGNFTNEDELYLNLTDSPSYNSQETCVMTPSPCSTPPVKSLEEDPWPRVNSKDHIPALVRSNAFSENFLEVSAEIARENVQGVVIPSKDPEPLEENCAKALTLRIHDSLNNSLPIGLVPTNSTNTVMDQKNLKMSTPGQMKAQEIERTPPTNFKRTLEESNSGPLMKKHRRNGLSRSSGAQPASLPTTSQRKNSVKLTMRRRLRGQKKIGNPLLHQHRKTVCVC
How it was run: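 WIP1 (10 nM final) was preincubated 1 h at room temperature with compounds in Tris-HCl pH 7.5, 30 mM MgCl2, TCEP, EGTA, BSA; 2 uM VEPPL-pS-QETFS phosphopeptide was added for 5 min, quenched with formic acid, and dephosphorylated product quantified by RapidFire MS.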

[6] = target: Protein phosphatase 1D (Homo sapiens) (UniProt O15297); test: Rhodamine-PBP qHTS Assay for Modulators of WT P53-Induced Phosphatase 1 (WIP1) (AID 1347425)
How it was run: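 The read-out is the change in Rhodamine-PBP fluorescence (f1 - f0, ex 525/em 598 nm) as Pi is released, read each minute for 11 min. Final reaction: 5 nM WIP1, 10 uM phosphopeptide VEPPL-pS-QETFS, 10 uM Rh-PBP, 50 mM Tris-HCl pH 7.5, 30 mM MgCl2. Compound was preincubated with enzyme for 1 hour at room temperature.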

[7] = Primary qHTS for inhibitors of SARS-S pseudo-typed particle cell entry (AID 1479145; calls by dose curve; further: nearly all actives have a fitted effect of over 45% in size); details: outcome: dose series up to 57.1 µM unless noted
[8] = Primary qHTS for Huh7 cytotoxicity: counterscreen for inhibitors of MERS-S pseudotyped particle cell entry (AID 1479147; calls by dose curve); details: outcome: dose series up to 57.1 µM unless noted
[9] = qHTS to identify inhibitors of the type 1 interferon - major histocompatibility complex class I in skeletal muscle: primary screen against the NCATS Mechanism Interrogation Plate v5.0 (MIPE) Libary (AID 1347411); further: nearly all actives have a fitted effect of over 65% in size
How it was run: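 Cells were genome-edited human myoblasts carrying a HiBit tag on endogenous HLA-B. They were treated with IFN-beta (4.0 ng/ml) and titrated compounds (top 46 uM) for 24 hrs before lytic HiBiT detection.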

In the case of COC(=O)N1CCN(C(=O)Cc2ccc(Cl)c(Cl)c2)C(CN2CCCC2)C1 (configuration not stated), the Potency [1] is reported as “inactive”, the Potency [2] is reported as “inactive” and the Potency [3] is reported as “inactive”.

For N#C/C(=C/c1ccc(O)c(O)c1)C(N)=S, the Potency [1] was “inactive”, the Potency [2] was “inactive” and the Potency [3] was “inactive”.

In the case of C[CH2][Hg][S]c1ccccc1C(=O)O, the outcome [4] is reported as “inactive” and the Potency [5] is reported as 35.5 µM (active).

With CCCSP(=O)(OCC)SCCC the outcome [4] was “inactive”, the Potency [5] was “inactive” and the outcome [6] was “inactive”.

For Clc1cc(I)cc(Cl)c1NC1=NCCN1, the Potency [1] was “inactive”, the Potency [2] was “inactive” and the Potency [3] was “inactive”.

In the case of Nc1ccc(CCN2CCN(c3cccc(C(F)(F)F)c3)CC2)cc1, the Potency [1] is reported as “inactive”, the Potency [2] is reported as “inactive” and the Potency [3] is reported as “inactive”.

In the case of CN1CCc2cc(O)cc3c2[C@H]1Cc1ccc(O)c(O)c1-3, the Potency [2] is reported as “inactive” and the Potency [3] is reported as “inactive”.

In the case of CCCCCCCCCC(=O)O[C@H]1CC[C@H]2[C@@H]3CCC4=CC(=O)CC[C@]4(C)[C@H]3CC[C@]12C, the outcome [7] is reported as “inactive” and the outcome [8] is reported as “inactive”.

With C/C(O)=C(\C#N)C(=O)Nc1cc(Br)ccc1Br the Potency [2] was “inactive” and the Potency [3] was “inactive”.

In the case of CC(C)[C@@]1(NC(=O)[C@@H]2C[C@@H]3c4cccc5[nH]cc(c45)C[C@H]3N(C)C2)O[C@@]2(O)[C@@H]3CCCN3C(=O)[C@H](Cc3ccccc3)N2C1=O, the Potency [2] is reported as “inactive” and the Potency [3] is reported as “inactive”.

In the case of O=C(O)C(Cl)(Cl)Cl, the outcome [7] is reported as “inactive” and the outcome [8] is reported as “inactive”.

In the case of O=[N+]([O-])C(Br)(CO)CO, the outcome [7] is reported as “inactive” and the outcome [8] is reported as “inactive”.

With C=CCN(C1=NCCN1)c1c(Cl)cccc1Cl the Potency [2] was “inactive” and the Potency [3] was “inactive”.

For O=C(OCCN1CCCCC1)C(O)(c1ccccc1)c1ccccc1, the outcome [7] was “inactive” and the outcome [8] was “inactive”.

With COc1cc(C)[nH]c(=O)c1CNC(=O)c1c(C)n([C@H](C)C2CCOCC2)c2ccccc12 the outcome [9] was “inactive”.

With C=CCN1CC[C@]23c4c5ccc(O)c4O[C@H]2/C(=N/NC(=O)c2ccccc2)CC[C@@]3(O)[C@H]1C5 the Potency [2] was “inactive” and the Potency [3] was “inactive”.

With CN1[C@H]2CC[C@@H]1[C@@H](C(=O)O)[C@@H](OC(=O)c1ccccc1)C2 the outcome [7] was “inactive” and the outcome [8] was “inactive [at 114 µM]”.

With N[C@@H](CCl)C(=O)O the Potency [2] was “inactive” and the Potency [3] was “inactive”.

With O=c1c2ccccc2[se]n1-c1ccccc1 the Potency [2] was “inactive” and the Potency [3] was “inactive”.

With CCCn1c(C)c(C(=O)c2ccc3ccccc3c2)c2ccccc21 the Potency [2] was “inactive” and the Potency [3] was “inactive”.

For CCCN(CCC)CCc1c[nH]c2ccc(C(N)=O)cc12, the Potency [2] was “inactive” and the Potency [3] was “inactive”.

In the case of CC(C)CCON=O, the outcome [7] is reported as “inactive” and the outcome [8] is reported as “inactive”.

For O=C(O)c1cc[c]([Hg][Cl])cc1, the Potency [2] was “inactive” and the Potency [3] was “inactive”.

With Ic1ccccc1CNC1C2CCN(CC2)C1C(c1ccccc1)c1ccccc1 (configuration not stated) the Potency [2] was “inactive” and the Potency [3] was “inactive”.

With O=c1[nH]cc(N(CCCl)CCCl)c(=O)[nH]1 the outcome [7] was “inactive [at 114 µM]” and the outcome [8] was “inactive [at 114 µM]”.

For CC[C@H](C)[C@H]1O[C@]2(C=C[C@@H]1C)C[C@@H]1C[C@@H](C/C=C(\C)[C@@H](O[C@H]3C[C@H](OC)[C@@H](O[C@H]4C[C@H](OC)[C@@H](O)[C@H](C)O4)[C@H](C)O3)[C@@H](C)/C=C/C=C3\CO[C@@H]4[C@H](O)C(C)=C[C@@H](C(=O)O1)[C@]34O)O2, the outcome [7] was “inactive” and the outcome [8] was “inactive”.

With C[C@@H]1O[C@H](C[N+](C)(C)C)CS1 the Potency [2] was “inactive” and the Potency [3] was “inactive”.

In the case of N[C@@H](Cn1ccc(=O)[nH]c1=O)C(=O)O, the Potency [2] is reported as “inactive” and the Potency [3] is reported as “inactive”.

In the case of COc1ccc2c(c1)c(CCN1CCOCC1)c(C)n2C(=O)c1cccc(Cl)c1Cl, the Potency [2] is reported as “inactive” and the Potency [3] is reported as “inactive”.

With CCOc1ccccc1-n1c(C(C)N2CCN(C(=O)COc3ccc(Cl)cc3)CC2)nc2ccccc2c1=O (configuration not stated) the outcome [9] was “inactive”.

For COc1ccc2c(c1)/C(=C/c1cnc[nH]1)C(=O)N2, the Potency [2] was “inactive” and the Potency [3] was “inactive”.

For O=[N+]([O-])c1ccc2nc(N3CCNCC3)ccc2c1, the Potency [2] was “inactive” and the Potency [3] was “inactive”.

In the case of O=C(C[C@@H]1NCCC[C@H]1O)Cn1cnc2cc(Br)c(Cl)cc2c1=O, the outcome [7] is reported as “inactive” and the outcome [8] is reported as “inactive”.

For CCCCCCC(C)(C)c1ccc([C@@H]2C[C@H](O)CC[C@H]2CCCO)c(O)c1, the Potency [2] was “inactive” and the Potency [3] was “inactive”.

For C=CCN1CCc2cccc3c2[C@H]1Cc1ccc(O)c(O)c1-3, the Potency [2] was “inactive” and the Potency [3] was “inactive”.

In the case of C[C@@H]1[C@@H]2Cc3ccc(O)cc3[C@@]1(C)CCN2CC1CC1, the Potency [2] is reported as “inactive” and the Potency [3] is reported as “inactive”.

For C=CCN1CC[C@]23c4c5ccc(O)c4O[C@@H]2/C(=N/N=C2\CC[C@@]4(O)C6Cc7ccc(O)c8c7[C@@]4(CCN6CC=C)[C@@H]2O8)CC[C@@]3(O)C1C5, the Potency [2] was “inactive” and the Potency [3] was “inactive”.
